# Compound activity as filed in PubChem.
# pS6 MEF inh: Acumen qHTS Assay for Inhibitors of the mTORC1 Signaling Pathway in MEF (Tsc2-/-, p53-/-) Cells: Sytravon; Tsc2-/- p53-/- MEF, phospho-rpS6 immunofluorescence/PI, 24 h; Potency, µM (doses to about 38.3 µM), inactives show at the top dose activity change, negative = inhibition, usual class: inhibitors; 44,000 compounds, 0.78% hits;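 note: plate controls were DMSO for no effect and rapamycin for full effect; nearly all actives have a fitted effect of over 50% in size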
#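 Compounds act on Tsc2-/-, p53-/- fibroblasts carrying an empty vector for 24 h before fixation and dual staining for phospho-S6 and DNA (propidium iodide). Values are percentages of cells above a rapamycin-defined pS6/PI threshold.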
# OvCa metastasis: Primary qHTS assay for Inhibitors of ovarian cancer metastasis using an organotypic tumor microenvironment (TME) model | SKOV3ip1-GFP adhesion/invasion on 3D omental model, fluorescence | Potency, µM (doses to about 45.8 µM), for the others: top-dose activity change, negative = inhibition, actives largely listed as inhibitors | 46,000 compounds, 0.1% hits | AID 1963576, 2024;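 note: plate controls were DMSO wells for no effect and tomatine positive control wells for full effect; nearly all actives have a fitted effect of over 65% in size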
#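 Adhesion/invasion was scored as fixed GFP-labeled SKOV3ip1 cell counts (488/509 nm), normalized to DMSO and tomatine controls. Cancer cells in serum-free medium, with four compound doses (0.36-46 umol/L), sat 2 hr at RT then 16 hr at 37 C on a 48 hr fibroblast/mesothelial/ECM culture.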
# PMP22 txn: Cell-based coincidence reporter assay to measure PMP22 gene transcription in S16 Pmp22-F2sN cells - Primary screen. S16 Pmp22-F2sN Schwann cells, FLuc/NLuc coincidence luminescence, 24 h. Potency, µM (doses to about 57.5 µM), for the others: top-dose activity change, negative = inhibition, hits mostly inhibitors. 43,000 compounds, 2% hits; active = clear falling dose curves in both reporters; inconclusive = both reporters move, but less clearly or upward; inactive = either reporter flat; the % is the NLuc reporter signal; note: % is set by controls: 0 for no effect and ±100 for the full control effect
#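 Luminescent read-out of sequential FLuc and NLuc signals from a reporter embedded in the Pmp22 3' UTR of S16 Schwann cells, taken after 24 h compound exposure at 37C; compounds reducing both signals score as inhibitors of expression.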
# HTT promoter inh: Primary qHTS for Identification of Small Molecule Inhibitors of Huntingtin Promoter Activity; HEK293 HTT promoter firefly luciferase reporter, 24 h; Potency, µM (doses to about 57.5 µM), inactives show at the top dose activity change, negative = inhibition, hits mostly inhibitors; 48,000 compounds, 0.93% hits; note: nearly all actives have a fitted effect of over 50% in size
#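 HEK293 luciferase promoter-reporter cells (2,500/well) plated 24 h, then compounds added at up to 57.5 uM final for 24 h at 37 °C. Firefly luminescence by Dual-Glo, normalized to vehicle (0%) and zero RLU (-100%).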
# HTT-AS act: Primary qHTS for Identification of Small Molecule Activators of Huntingtin-Antisense Promoter Activity. HEK293 HTT-AS promoter firefly luciferase reporter, 24 h; response scale: percent change from vehicle, -100% = no light. Potency, µM (titrated, usually from 57.5 µM), for the others: at the highest dose activity change, positive = activation, hits mostly activators. 48,000 compounds, 0.24% hits; note: nearly all actives have a fitted effect of over 55% in size
#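 Firefly luciferase signal from promoter-reporter HEK293 cells was scaled between vehicle (0%) and zero RLU (-100%). Compounds were tested at final concentrations of up to 57.5 uM over 24 h at 37 degrees C. PTC124 at 50 uM final served as control inhibitor.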
# S16 viability: Cell viability qHTS assay in S16 Pmp22-F2sN cells; S16 Pmp22-F2sN Schwann cells (luciferase reporters placed in the Pmp22 gene) viability, CellTiter-Glo, 24 h; Potency, µM (highest dose often 57.5 µM), for the others: at the top dose activity change, negative = cytotoxicity, actives largely listed as cytotoxic; 43,000 compounds, 0.48% hits; note: % is set by controls: 0 for no effect and ±100 for the full control effect; nearly all actives have a fitted effect of over 65% in size
#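 CellTiter-Glo counter-screen, qHTS, 1536-well. Cells: S16(c9) Pmp22-F2sN, 500-1,000/well in DMEM + 10% FBS. Cpd 23 nL pin transfer, 24 h, 37C/5% CO2. Read: luminescence, CCD imager.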
# Starred values were filed as active, the others as inactive; i = inactive; ? = inconclusive; / = not tested or not shown. An excerpt weighted towards active compounds, which were near 3.6% of everything screened. Unless noted, calls come from the whole dose curve; as a rule, active = well fitted curve in the direction sought with a large enough effect; inconclusive = small, poorly fitted or top-dose-only effect, or another doubt; inactive = no such curve, though single readings can be large; an effect the other way counts as inactive or inconclusive. Potency is the fitted concentration of half-maximal effect.
SMILES,pS6 MEF inh,OvCa metastasis,PMP22 txn,HTT promoter inh,HTT-AS act,S16 viability
COc1ccc(-n2c(SCc3nc(-c4ccc(Cl)cc4)no3)nnc2-c2ccncc2)cc1,6%,-26%,?,-5%,-10%,?
CCN1CCN(c2cc(C)c3cc(NC(=O)c4ccc(OC)c(OC)c4)ccc3n2)CC1,?,0%,?,-12%,0%,20µM*
O=C(Nc1c(Cl)cncc1Cl)c1ccc(OC(F)F)c(OCC2CC2)c1,/,38%,/,4%,-16%,/
Cn1c(-c2ccc(S(=O)(=O)N3CCCC3)cc2)csc1=Nc1ccc(Cl)c(Cl)c1,16%,i,?,5µM*,-74%,?
C=CC[C@@H]1C=C(C)C[C@H](C)C[C@H](OC)[C@H]2O[C@@](O)(C(=O)C(=O)N3CCCC[C@H]3C(=O)O[C@H](C(C)=C[C@@H]3CC[C@H](O)[C@H](OC)C3)[C@@H](C)[C@@H](O)CC1=O)[C@@H](C)C[C@@H]2OC,/,0%,/,?,-26%,/
Cc1[nH]c(C=C2C(=O)Nc3ccc(S(=O)(=O)Cc4c(Cl)cccc4Cl)cc32)c(C)c1C(=O)N1CCC[C@H]1CN1CCCC1,/,5%,/,-2%,-4%,/
Cc1cc(C)c(S(=O)(=O)N2CCN(Cc3nc4ccc(C)cc4o3)CC2)c(C)c1,32%,-21%,?,?,-18%,-11%
COc1ccc([C@@H]2CC(=O)c3c(O)cc(O[C@@H]4O[C@H](CO[C@@H]5O[C@@H](C)[C@H](O)[C@@H](O)[C@@H]5O)[C@@H](O)[C@H](O)[C@@H]4O)cc3O2)cc1O,/,-1%,/,?,-25%,/
COc1ccccc1NC(=O)CSc1ncc2c(n1)-c1cc(Cl)ccc1N(C)S2(=O)=O,8%,9%,-24%,?,-27%,-27%
COc1ccc(NC(=O)CCc2c(C)nc3cc(-c4cccc(F)c4)nn3c2C)cc1Cl,-1%,i,-14%,2.2µM*,-66%,-2%
CCc1ccc(NC(=O)c2ccc(F)c(S(=O)(=O)N3CCC(C)CC3)c2)cc1,0%,-9%,-18%,4.5µM*,-36%,0%
COc1ccc(CNc2oc(-c3ccc(COc4ccccc4C)o3)nc2C#N)cc1,0%,-22%,?,20µM*,-64%,-12%
CCCOc1cccc(C(=O)Nc2cccc3cccnc23)c1,0%,1%,0%,-1%,29%,8%
CCNc1ccc(-c2nc(-c3ccco3)no2)cc1[N+](=O)[O-],-16%,-9%,?,63%,0.35µM*,25%
CC(C)OC(=O)C1=CN(C(=O)c2ccc(F)c(F)c2)CC(C)(C)c2c1[nH]c1ccccc21,/,-21%,/,11%,-4%,/
Cc1ccc(NC(=O)CCOc2ccccc2)cc1,-5%,4%,-12%,48%,10µM*,3%
Cc1ccc(NC(=O)C2CCN(c3nc(-c4ccc(C(C)C)cc4)no3)CC2)c(Cl)c1,0%,i,-23%,0.1µM*,-90%,1%
COc1ccc(NC(=O)Nc2nnc(C)s2)cc1,0%,-1%,?,31%,11µM*,10%
CCOc1ccc(-c2cc(CCCC(=O)NCCc3ccc(SC)cc3)no2)cc1,-14%,i,-12%,0.79µM*,-79%,7%
CCOc1ccccc1N(CC)C(=O)c1cc2c(=O)[nH]c3ccc(C)cc3c2s1,-12%,0%,?,2.5µM*,-80%,3%
COc1cccc(NC(=O)c2cc3c(-c4ccc(Cl)cc4)nn(C)c3s2)c1,-2%,6%,-9%,?,-20%,-18%
